# Data as given in PMC7862700, “An all-to-all approach to the identification of sequence-specific readers for epigenetic DNA modifications on cytosine”.
# Columns and labels:
# Assay in all cases: DAPPL (digital affinity profiling via proximity ligation, sequencing); 10 mM Tris-HCl pH 7.5, 50 mM NaCl, 1 mM DTT, 4% glycerol, room temperature, 30 min; GST-TFs on glutathione beads, 16-mer random dsDNA library, 0.1% formaldehyde crosslink after washing; high values mean tight binding
# Settings in all cases: protein: recombinant; tags: N-terminal GST; dsDNA, one strand shown
# [1] = molecular target: ETV1 (Homo sapiens, UniProt P50549 1-477)
# How it was run: (§1)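 The binding signal reported is, for every hexamer, its read frequency for a factor over its read frequency for the tag-only sample. Reads came from pools of yeast-expressed, GST-fused human transcription factors on glutathione beads, barcoded with DNA and mixed with that sample, which were incubated with 200 nmole of a random double-stranded 16-mer DNA library in Tris/NaCl/DTT/glycerol buffer at room temperature for 30 min. After washing, the pools were crosslinked with 0.1% formaldehyde, proximity-ligated with BsaI/T4 ligase for 1 h at 37 °C, PCR-amplified and sequenced on an Illumina NextSeq500.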
# [2] = molecular target: T1, ERF (Homo sapiens, UniProt P50548 1-548)
# T1 sequence: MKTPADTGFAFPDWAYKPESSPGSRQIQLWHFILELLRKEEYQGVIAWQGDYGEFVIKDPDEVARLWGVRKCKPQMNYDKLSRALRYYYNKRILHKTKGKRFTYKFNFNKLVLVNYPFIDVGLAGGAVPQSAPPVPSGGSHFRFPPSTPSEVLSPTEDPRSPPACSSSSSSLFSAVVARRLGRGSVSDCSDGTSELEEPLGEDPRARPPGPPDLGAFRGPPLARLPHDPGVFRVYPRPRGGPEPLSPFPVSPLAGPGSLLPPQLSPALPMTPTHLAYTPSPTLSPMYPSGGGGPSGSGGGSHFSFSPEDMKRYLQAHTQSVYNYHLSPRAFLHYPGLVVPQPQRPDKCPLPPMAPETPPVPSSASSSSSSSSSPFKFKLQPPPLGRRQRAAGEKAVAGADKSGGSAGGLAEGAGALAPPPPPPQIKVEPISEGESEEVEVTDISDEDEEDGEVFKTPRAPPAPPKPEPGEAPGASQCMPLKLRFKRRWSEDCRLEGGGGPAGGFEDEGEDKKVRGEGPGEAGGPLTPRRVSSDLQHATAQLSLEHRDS
# How it was run: as §1
# [3] = molecular target: T2, ETV3L (Homo sapiens, UniProt Q6ZN32 1-361)
# T2 sequence: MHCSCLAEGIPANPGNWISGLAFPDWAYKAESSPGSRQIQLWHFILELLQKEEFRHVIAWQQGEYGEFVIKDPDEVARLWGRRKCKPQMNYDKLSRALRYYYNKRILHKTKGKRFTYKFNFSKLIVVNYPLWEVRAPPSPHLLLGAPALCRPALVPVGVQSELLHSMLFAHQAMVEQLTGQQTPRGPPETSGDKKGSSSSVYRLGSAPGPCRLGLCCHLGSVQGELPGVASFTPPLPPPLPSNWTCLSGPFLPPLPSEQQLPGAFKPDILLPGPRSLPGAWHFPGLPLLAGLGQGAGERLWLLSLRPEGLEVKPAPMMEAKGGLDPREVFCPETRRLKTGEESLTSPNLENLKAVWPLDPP
# How it was run: as §1
# [4] = molecular target: T3, ETS2 (Homo sapiens, UniProt P15036 1-469)
# T3 sequence: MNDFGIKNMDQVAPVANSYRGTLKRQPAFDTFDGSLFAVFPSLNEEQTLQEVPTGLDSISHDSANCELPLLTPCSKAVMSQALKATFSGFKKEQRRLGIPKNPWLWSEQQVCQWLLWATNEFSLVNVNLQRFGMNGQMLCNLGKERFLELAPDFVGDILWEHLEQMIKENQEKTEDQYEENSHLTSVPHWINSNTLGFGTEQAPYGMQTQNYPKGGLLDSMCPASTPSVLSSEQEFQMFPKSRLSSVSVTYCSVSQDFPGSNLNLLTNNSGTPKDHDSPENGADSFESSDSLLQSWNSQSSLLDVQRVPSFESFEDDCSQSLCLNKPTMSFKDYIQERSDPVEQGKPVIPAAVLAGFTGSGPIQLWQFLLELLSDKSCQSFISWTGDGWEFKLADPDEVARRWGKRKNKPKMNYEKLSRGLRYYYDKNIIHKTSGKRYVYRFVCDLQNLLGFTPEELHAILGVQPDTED
# How it was run: as §1
# [5] = molecular target: T4, SPDEF (Homo sapiens, UniProt O95238 1-335)
# T4 sequence: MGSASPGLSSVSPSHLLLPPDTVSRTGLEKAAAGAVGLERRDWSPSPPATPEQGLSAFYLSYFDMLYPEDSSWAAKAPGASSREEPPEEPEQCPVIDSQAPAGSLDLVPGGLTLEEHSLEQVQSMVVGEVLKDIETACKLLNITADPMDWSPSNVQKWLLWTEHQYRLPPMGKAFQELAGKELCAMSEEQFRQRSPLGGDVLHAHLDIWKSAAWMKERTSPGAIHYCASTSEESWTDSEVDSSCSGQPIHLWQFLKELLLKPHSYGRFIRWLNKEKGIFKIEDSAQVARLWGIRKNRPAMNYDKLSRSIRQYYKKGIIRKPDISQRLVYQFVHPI
# How it was run: as §1
# [6] = molecular target: T5, ETV7 (Homo sapiens, UniProt Q9Y603 1-341)
# T5 sequence: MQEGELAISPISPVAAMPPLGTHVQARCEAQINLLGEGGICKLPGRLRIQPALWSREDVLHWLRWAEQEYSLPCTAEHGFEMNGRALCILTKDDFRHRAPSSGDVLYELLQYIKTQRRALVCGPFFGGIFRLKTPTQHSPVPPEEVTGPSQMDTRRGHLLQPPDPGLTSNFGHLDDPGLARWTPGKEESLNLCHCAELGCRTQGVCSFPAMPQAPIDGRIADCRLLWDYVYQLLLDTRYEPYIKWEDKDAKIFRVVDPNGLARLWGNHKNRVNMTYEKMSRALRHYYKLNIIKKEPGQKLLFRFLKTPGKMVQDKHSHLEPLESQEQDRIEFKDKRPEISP
# How it was run: as §1
# [7] = molecular target: T6, ELF5 (Homo sapiens, UniProt Q9UKW6-2 1-255)
# T6 sequence: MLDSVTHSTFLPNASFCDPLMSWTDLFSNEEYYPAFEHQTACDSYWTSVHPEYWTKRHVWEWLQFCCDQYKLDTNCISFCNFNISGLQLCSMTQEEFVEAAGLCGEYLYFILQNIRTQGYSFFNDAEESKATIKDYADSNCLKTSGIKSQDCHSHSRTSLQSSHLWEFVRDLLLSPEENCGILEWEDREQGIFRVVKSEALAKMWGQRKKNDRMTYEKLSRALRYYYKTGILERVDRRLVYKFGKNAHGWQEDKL
# How it was run: as §1
# [8] = molecular target: T7, ETV3 (Homo sapiens, UniProt P41162-2 1-143)
# T7 sequence: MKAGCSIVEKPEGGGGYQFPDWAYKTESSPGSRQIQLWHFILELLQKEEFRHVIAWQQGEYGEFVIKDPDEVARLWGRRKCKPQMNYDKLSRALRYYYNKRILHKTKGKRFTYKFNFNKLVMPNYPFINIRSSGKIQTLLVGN
# How it was run: as §1
# [9] = molecular target: ETV6 (Homo sapiens, UniProt P41212 1-452)
# How it was run: as §1
# Sequence of ETV6 (P41212 whole entry): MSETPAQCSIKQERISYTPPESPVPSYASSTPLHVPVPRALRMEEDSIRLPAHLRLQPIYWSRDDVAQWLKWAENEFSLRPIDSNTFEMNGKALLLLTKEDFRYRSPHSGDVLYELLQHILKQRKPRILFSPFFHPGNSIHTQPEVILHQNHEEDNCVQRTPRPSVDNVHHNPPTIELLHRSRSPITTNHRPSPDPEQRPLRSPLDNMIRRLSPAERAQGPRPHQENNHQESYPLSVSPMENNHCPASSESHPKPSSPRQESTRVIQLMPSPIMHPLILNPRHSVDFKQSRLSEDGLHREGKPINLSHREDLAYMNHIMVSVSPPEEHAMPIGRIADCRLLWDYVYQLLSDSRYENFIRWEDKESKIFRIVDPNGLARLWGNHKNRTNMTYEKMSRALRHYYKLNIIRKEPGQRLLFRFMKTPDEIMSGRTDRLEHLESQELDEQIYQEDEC
# Sequence of ETV1 (P50549 whole entry, the tested form may be a part): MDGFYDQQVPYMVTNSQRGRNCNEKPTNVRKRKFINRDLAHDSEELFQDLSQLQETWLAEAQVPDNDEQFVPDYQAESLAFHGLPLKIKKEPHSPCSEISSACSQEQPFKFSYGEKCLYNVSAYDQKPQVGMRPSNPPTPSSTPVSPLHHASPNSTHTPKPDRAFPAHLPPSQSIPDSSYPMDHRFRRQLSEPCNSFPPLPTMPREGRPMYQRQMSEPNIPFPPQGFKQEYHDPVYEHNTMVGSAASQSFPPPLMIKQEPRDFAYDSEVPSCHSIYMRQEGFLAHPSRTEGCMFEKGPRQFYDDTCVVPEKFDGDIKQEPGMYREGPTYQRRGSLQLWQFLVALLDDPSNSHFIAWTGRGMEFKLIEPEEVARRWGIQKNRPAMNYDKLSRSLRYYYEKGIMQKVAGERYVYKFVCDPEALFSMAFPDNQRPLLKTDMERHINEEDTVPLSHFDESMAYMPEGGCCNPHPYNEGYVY
sequence,measurement,setting,value
ACTATA,binding signal,[1],"1.26 fold enrichment (6-mer frequency, TF over GST control)"
same,binding signal,[2],"1.29 fold enrichment (6-mer frequency, TF over GST control)"
same,binding signal,[3],"1.24 fold enrichment (6-mer frequency, TF over GST control)"
same,binding signal,[4],"1.36 fold enrichment (6-mer frequency, TF over GST control)"
same,binding signal,[5],"1.42 fold enrichment (6-mer frequency, TF over GST control)"
same,binding signal,[6],"1.28 fold enrichment (6-mer frequency, TF over GST control)"
same,binding signal,[7],"1.35 fold enrichment (6-mer frequency, TF over GST control)"
same,binding signal,[8],"1.33 fold enrichment (6-mer frequency, TF over GST control)"
same,binding signal,[9],"1.31 fold enrichment (6-mer frequency, TF over GST control)"
